Drawing on PubChem BioAssay, this text covers activity remaining for 39 compounds.

Unmarked numbers belong to inactive results. No rule for the calls is given here.

In this experiment the test system is Aerobactin synthetase IucA (Klebsiella pneumoniae hvKP1). The experiment can be described thus: IucA enzyme inhibition, primary screen, biochemical, Spectrum library (AID 1346200).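 Also: 100% = wells without compound and 0% = wells lacking enzyme.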 The following applies: malachite green pyrophosphate, A620, at 8 µM, stronger effect = lower value.
For `CN(CCOc1ccc(CC2SC(=O)NC2=O)cc1)c1ccccn1` (centres undefined), the activity remaining is 113%.
The result for `COc1cc([C@@H]2c3cc4c(cc3C(O[C@@H]3O[C@@H]5CO[C@@H](c6cccs6)OC5[C@H](O)[C@H]3O)C3COC(=O)[C@@H]32)OCO4)cc(OC)c1O` (some centres undefined) reads 92.9%.
For the compound `O=C(O)CCNC(=O)c1ccccc1`, the activity remaining was 103%.
With `NC(=O)c1ccccc1O`, the activity remaining is 88.1%.
For `CCCCCCNC(=O)n1cc(F)c(=O)[nH]c1=O`, the activity remaining was 112%.
For `Oc1c(I)cc(I)c2cccnc12`, the activity remaining is 102%.
For the compound `O=c1c(O)cccc2c([C@H]3Oc4cc(O)cc(O)c4C[C@@H]3O)cc(O)c(O)c12`, the activity remaining was 99.4%.
Turning to `COC(=O)C1[C@H]2C[C@H]3c4[nH]c5ccccc5c4CCN3C[C@@H]2CC[C@@H]1O` (some centres undefined), the activity remaining is 112%.
Regarding `O=c1cc(-c2ccc(O)cc2)oc2cc(O[C@@H]3O[C@H](CO)[C@@H](O)[C@H](O)[C@H]3O)cc(O)c12`, the activity remaining was 101%.
The result for `COc1cc(OC)c2c(c1Cl)OC1(C2=O)C(O)=CC(=O)CC1C` (centres undefined) reads 107%; that for `CC1(C)O[C@@H]2CC3C4C[C@H](F)C5=CC(=O)C=CC5(C)C4C(O)CC3(C)[C@]2(C(=O)CO)O1` (some centres undefined), 111%; that for `O=C(/C=C/c1ccc(O)cc1)c1ccccc1O`, 109%.
For the compound `CC(=O)Oc1ccc2c(c1C(C)C)CCC1C(C)(C)CCC[C@]21C` (some centres undefined), the activity remaining was 97.3%.
For the compound `Cc1ncc(CO)c(CO)c1O`, the activity remaining is 102%.
Consider `CNCC[C@H](Oc1cccc2ccccc12)c1cccs1`, for which the activity remaining is 114%.
As to `CC(COc1ccccc1)NC(C)[C@H](O)c1ccc(O)cc1` (some centres undefined), the activity remaining was 119%.
To `C[n+]1c2cc(N)ccc2cc2ccc(N)cc21` belongs 111%; to `CN(C)C(=N)N=C(N)N`, 120%; to `NS(=O)(=O)c1cc(C2(O)NC(=O)c3ccccc32)ccc1Cl` (centres undefined), 117%.
For the compound `NC(=O)c1ccc([N+](=O)[O-])cc1Cl`, the activity remaining is 107%.
In the case of `OC[C@H]1O[C@@H](Oc2ccc(O)cc2)[C@H](O)[C@@H](O)[C@@H]1O`, the activity remaining is 115%.
Take `CCCCCc1c2c(cc(O)c1C(=O)O)OC(=O)c1c(cc(OC)cc1C(=O)CCCC)O2`: the activity remaining is 121%.
The result for `COC(=O)C[C@H]1C2(C)CC34OC5(C)O[C@@]6([C@H](OC(C)=O)C(OC(C)=O)[C@]7(C)C(/C(=C(/O)C(C)C)C(=O)O[C@H]7c7ccoc7)[C@@]6(O5)[C@H](OC(C)=O)[C@@]3(O)C2OC(=O)C(C)C)[C@]14C` (some centres undefined) reads 104%; that for `O=C(O[C@@H]1Cc2c(O)cc(O)cc2O[C@@H]1c1cc(=O)c(O)c2c(O)c(O)cc([C@H]3Oc4cc(O)cc(O)c4C[C@H]3O)c2c1)c1cc(O)c(O)c(O)c1`, 106%; that for `C#CCCCCCCCCCCCC(=O)CC(O)COC(C)=O` (centres undefined), 122%.
`C[C@]12CCC3c4ccc(O)cc4CCC3C1CC[C@@H]2O` (some centres undefined): the activity remaining was 125%.
Consider `CCCCCCOc1ccccc1C(N)=O`, for which the activity remaining is 96.8%.
`NCC(=O)CCC(=O)O`: the activity remaining was 77.6%.
As to `CCCCC(=O)O[C@]1(C(=O)CO)[C@@H](C)CC2C3CCC4=CC(=O)C=C[C@]4(C)[C@@]3(F)C(O)C[C@@]21C` (some centres undefined), the activity remaining is 121%.
In the case of `CC(C)CCCC(C)[C@H]1CCC2C3CC[C@H]4CC(=O)CC[C@]4(C)C3CC[C@@]21C` (some centres undefined), the activity remaining is 102%.
Regarding `COc1cc(/C=C/C(=O)N2CCC=CC2=O)cc(OC)c1OC`, the activity remaining is 95.4%.
To `CC(=O)Oc1cccc2c1C(=O)c1c(OC(C)=O)cc(C(=O)O)cc1C2=O` belongs 102%.
The result for `COc1cc2c(cc1OC)C(=O)OC2` reads 110%.
In the case of `C[C@@H]1CC2C3C[C@H](F)C4=CC(=O)C=C[C@]4(C)[C@@]3(F)[C@@H](O)C[C@]2(C)[C@@]1(O)C(=O)COC(=O)C(C)(C)C` (some centres undefined), the activity remaining was 98.9%.
For the compound `NS(=O)(=O)c1cc2c(cc1C(F)(F)F)NC(Cc1ccccc1)NS2(=O)=O` (centres undefined), the activity remaining is 98.7%.
For the compound `C[C@]12CCC(=O)C=C1CCC1C2[C@@H](O)C[C@@]2(C)C1CC[C@]2(O)C(=O)COC(=O)CCC(=O)O` (some centres undefined), the activity remaining is 123%.
For `CC(=O)[C@@]1(O)CCC2C3C[C@H](C)C4=CC(=O)C=CC4(C)[C@@]3(F)[C@@H](O)C[C@@]21C` (some centres undefined), the activity remaining was 114%.
With `CN(N=O)C(=O)N[C@@H]1[C@@H](O)[C@H](O)[C@@H](CO)O[C@@H]1O`, the activity remaining is 112%.
For `O=C(Oc1ccccc1C(=O)O)c1ccccc1O`, the activity remaining was 115%.
